# Screen size: about 1,900 compounds; about 250 (13%) were called active. Another 4% or so got no clear call; they are omitted. These entries were drawn from the full list. Potency and affinity values are given separately. Values without a mark were called inactive.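 Rule for the calls: active = fitted curve reaches 40% rescue activity at or below the top valid dose, in every test run; inconclusive = test runs disagree, some active and some inactive; inactive = every run misses the threshold or moves the wrong way.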
# Assay: suppressors of statin myotoxicity in myotubes, dose response, cell-based, C2C12 myotubes, ATP luminescence, cherry pick (AID 624405);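 note: myotubes are challenged with simvastatin at 10 µM to lower ATP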
# Conditions: C2C12 myotubes + simvastatin, 48 h, scaled: DMSO wells 0, geranylgeraniol wells 100; series mostly up to 19.5 µM; rescue activity (ATP increase): at the top concentration
row,Compound,rescue activity (ATP increase)
1,CC(C)(Oc1ccc(Cl)cc1)C(=O)NCc1ccco1,-10.1%
2,CN1CCN(c2ccc(NC(=S)NC(=O)c3cccc4c(Br)cccc34)cc2)CC1,12.4%
3,C[C@@H]1CCCCO[C@@H](CN(C)C(=O)Nc2ccc(C(F)(F)F)cc2)[C@H](C)CN([C@@H](C)CO)C(=O)c2cc(NC(=O)c3ccccc3)ccc2O1,4.74%
4,Cc1ccc(S(=O)(=O)N(C)C[C@H]2Oc3ccc(NC(=O)Cc4ccccc4)cc3CC(=O)N([C@@H](C)CO)C[C@@H]2C)cc1,10.6%
5,C[C@@H]1CCCCO[C@H](CN(C)S(=O)(=O)c2ccc(Cl)cc2)[C@@H](C)CN([C@@H](C)CO)C(=O)c2cc(NS(C)(=O)=O)ccc2O1,17.1%
6,COc1ccc(C(=O)c2ccc(OC)cc2O)c(O)c1,-31.7%
7,C[C@H]1CN([C@@H](C)CO)C(=O)Cc2cc(NC(=O)CCCCCC(=O)Nc3ccccc3N)ccc2O[C@@H]1CN(C)Cc1ccc(C(F)(F)F)cc1,26.4% [at 16 µM]
8,C[C@H](CO)N1C[C@H](C)[C@H](CN(C)Cc2ccc(C(F)(F)F)cc2)Oc2ccc(NC(=O)CCCCCC(=O)Nc3ccccc3N)cc2CC1=O,4.41%
9,Cc1onc(-c2ccccc2)c1C(=O)OCC(=O)Nc1ccc2c(c1)OCO2,11.4%
10,Cc1ccc(NC(=O)C(=S)NCc2ccco2)cc1,-12.1%
11,FC(F)(F)c1cccc(-c2nnc(-c3ccccc3)c(N3CCOCC3)n2)c1,-100%
12,Cc1ccc(Nc2cc(=O)[nH]c(=O)[nH]2)c(C)c1,3.31%
13,COCC(=O)N1C[C@H]2[C@@H](c3ccccc31)[C@@H](CO)N2Cc1ccc(OC)cc1,-32.2%
14,CCCNC(=O)N(C)C[C@@H]1Oc2cc(-c3ccccc3)ccc2S(=O)(=O)N([C@@H](C)CO)C[C@@H]1C,-7.2%
15,CC(C)NC(=O)Nc1ccc2c(c1)C(=O)N([C@@H](C)CO)C[C@H](C)[C@H](CN(C)Cc1ccccc1)O2,7.77%
16,COc1ccc(NC(=O)CSc2nnc(-c3ccccc3Cl)n2Cc2ccco2)c(OC)c1,13.5%
17,COc1ccc2cc(C(=O)O)n(CC(=O)c3ccccc3)c2c1,25.9%
18,CCC(CC)C(=O)c1c[nH]c(C(=O)NCC2CCCO2)c1 (configuration not stated),8.18%
19,CN1C[C@H]2[C@@H](c3ccccc31)[C@H](CO)N2Cc1ccccc1,1.69%
20,O=C(c1ccc(F)cc1)N1CCC(N2CCCCCC2)CC1,-15.7%
21,Cc1ccc(C)c(NS(=O)(=O)c2ccc(-n3cccn3)cc2)c1,31.4%
22,Cc1ccc(NS(=O)(=O)c2ccc(-n3cccn3)cc2)cc1Cl,17.5%
23,CC(C)c1ccc(NS(=O)(=O)c2ccc(-n3cccn3)cc2)cc1,7.18%
24,CCc1cccc(NS(=O)(=O)c2ccc(-n3cccn3)cc2)c1,37.6%
25,COc1ccc(C#Cc2cnc3c(c2)C(=O)N([C@H](C)CO)C[C@H](C)[C@@H](CN(C)C(=O)Nc2cccc(OC)c2)O3)cc1,32.5%
26,COc1cc(C(=O)OCCN2CCOCC2)ccc1O,0.799%

row,Compound,rescue activity (ATP increase)
1,C[C@@H]1CN([C@@H](C)CO)C(=O)c2cccc(NC(=O)C3CCCCC3)c2O[C@@H]1CN(C)S(=O)(=O)c1ccc(Cl)cc1,6.54%
2,C[C@H](CO)N1C[C@H](C)[C@H](CN(C)S(C)(=O)=O)OCCCC[C@H](C)Oc2ccc(NS(=O)(=O)c3ccc(F)cc3)cc2C1=O,20%
3,COc1ccc(-c2cnc3c(c2)C(=O)N([C@H](C)CO)C[C@H](C)[C@H](CN(C)S(=O)(=O)c2ccc(F)cc2)O3)cc1,22.4%
4,Cc1[nH]nc2c1C(c1ccsc1)C(C#N)=C(N)O2 (configuration not stated),15.8%
5,OC[C@H]1[C@H]2c3ccccc3NC[C@H]2N1Cc1ccccc1Cl,-8.25%
6,CCC(CC)C(=O)Nc1cccc(/C(C)=N/NC(=O)c2ccccc2Cl)c1,-38.2%
7,COc1cc(OC)cc(C(=O)Nc2ccccc2C(=O)N2CCCC2)c1,4.03%
8,O=C(NCc1ccncc1)Nc1ccccc1Cl,3.84%
9,C[C@@H]1CN([C@@H](C)CO)C(=O)Cc2cc(NS(=O)(=O)c3ccc(Cl)cc3)ccc2O[C@@H]1CN(C)Cc1ccc(C(F)(F)F)cc1,7.12%
10,C[C@@H]1CN([C@@H](C)CO)C(=O)c2cccc(NS(=O)(=O)c3ccccc3)c2O[C@@H]1CN(C)S(=O)(=O)c1cccs1,25.9%
11,O=C(Cn1cnc2c(nnn2Cc2ccc(F)cc2)c1=O)NC1CCCC1,-82.2% [at 10 µM]
12,O=C1c2ccccc2NC(c2cccc(F)c2)N1Cc1ccco1 (configuration not stated),16.9%
13,C[C@H](CO)N1C[C@H](C)[C@@H](CN(C)S(=O)(=O)c2cccs2)OCCCC[C@H](C)Oc2ccc(NC(=O)Nc3ccc(F)cc3)cc2C1=O,-8.95%
14,CCc1ccc(C(O)(CC(C)C)C(CN2CCOCC2)c2ccccc2)cc1 (configuration not stated),30.6%
15,N#CC(c1ccc(Cl)cc1)c1ccc(Cl)nn1 (configuration not stated),23.7%
16,Cc1cc(C)n(CC(=O)N2c3ccccc3Sc3ccccc32)n1,-1.56%
17,O=C(COC(=O)Cc1ccccc1F)NCc1ccc(Cl)cc1,-19.9%
18,CCOC(=O)C(C)C1(O)c2ccccc2-c2ncccc21 (configuration not stated),-4.05%
19,CN1C[C@H]2[C@@H](c3ccccc31)[C@@H](CO)N2Cc1ccccc1,5.51%
20,CC(=O)N1c2ccc(S(=O)(=O)NCCC(=O)NCCc3ccc(C)cc3)cc2CC1C (configuration not stated),-9.48%
21,CCOc1ccc(N(CC(=O)NCc2ccco2)S(=O)(=O)c2ccc(OC)c(OC)c2)cc1,11.6%
22,Nc1nnc(-c2ccccc2)c(-c2ccccc2)n1,15.7%
23,O=S(=O)(NC1=NCCC1)c1ccc(F)cc1,27.9%
24,C[C@@H]1CCCCO[C@@H](CN(C)S(=O)(=O)c2cccs2)[C@@H](C)CN([C@@H](C)CO)C(=O)c2cc(NC(=O)Nc3ccc(F)cc3)ccc2O1,2.39%
25,C[C@@H]1CCCCO[C@H](CN(C)C(=O)NC2CCCCC2)[C@H](C)CN([C@@H](C)CO)C(=O)c2cc(NS(=O)(=O)c3cccs3)ccc2O1,21.2%
26,Cc1cc(S(=O)(=O)Nc2nc(CN3CCOCC3)nc3sc4c(c23)CCCC4)ccc1F,-8.27%

row,Compound,rescue activity (ATP increase)
1,C[C@H]1CN([C@@H](C)CO)C(=O)Cc2cc(NC(=O)Cc3ccccc3)ccc2O[C@@H]1CN(C)Cc1ccc(Cl)c(Cl)c1,22.2%
2,C[C@H]1CN([C@@H](C)CO)C(=O)Cc2cc(NC(=O)CCCCCC(=O)Nc3ccccc3N)ccc2O[C@@H]1CN(C)Cc1ccc(Cl)c(Cl)c1,37.1% [at 18 µM]
3,CC1CCCCN1S(=O)(=O)c1ccc(C(=O)Nc2sccc2C(N)=O)cc1 (configuration not stated),39%
4,O=C(CNC(=O)c1ccc(Br)cc1)N/N=C/c1cccnc1,11.2%
5,C[C@@H]1CCCCO[C@@H](CN(C)CC2CCCCC2)[C@@H](C)CN([C@H](C)CO)C(=O)c2cc(NC(=O)Nc3ccc4c(c3)OCO4)ccc2O1,-13.1% [at 21 µM]
6,C[C@H]1CN([C@@H](C)CO)C(=O)c2cc(NC(=O)Nc3ccc(C(F)(F)F)cc3)ccc2O[C@H]1CN(C)Cc1ccc(C(=O)Nc2ccccc2N)cc1,44.6% [at 18 µM]
7,C[C@H](CO)N1C[C@H](C)[C@H](CN(C)Cc2ccc(C(=O)Nc3ccccc3N)cc2)Oc2ccc(NC(=O)Nc3ccc(C(F)(F)F)cc3)cc2C1=O,13.2% [at 16 µM]
8,C[C@@H]1CN([C@H](C)CO)C(=O)c2cc(NC(=O)Nc3ccc(C(F)(F)F)cc3)ccc2O[C@H]1CN(C)Cc1ccc(C(=O)Nc2ccccc2N)cc1,27.5% [at 16 µM]
9,C[C@@H]1CN([C@@H](C)CO)C(=O)c2cccc(NC(=O)c3nc4ccccc4s3)c2O[C@H]1CN(C)Cc1ccc(C(=O)Nc2ccccc2N)cc1,14.9%
10,C[C@@H]1CN([C@H](C)CO)C(=O)c2cccc(NC(=O)c3nc4ccccc4s3)c2O[C@@H]1CN(C)C(=O)Nc1cccc2ccccc12,24%
11,C[C@@H]1CN([C@@H](C)CO)C(=O)c2cccc(NC(=O)Nc3ccccc3)c2O[C@H]1CN(C)Cc1ccc(C(=O)Nc2ccccc2N)cc1,25.3%
12,C[C@@H]1CN([C@@H](C)CO)C(=O)c2cc(NC(=O)Nc3ccc(C(F)(F)F)cc3)ccc2O[C@@H]1CN(C)Cc1ccc(C(=O)Nc2ccccc2N)cc1,4.69%
13,C[C@@H]1CN([C@H](C)CO)C(=O)c2cccc(NC(=O)C3CCOCC3)c2O[C@@H]1CN(C)Cc1ccc(C(=O)Nc2ccccc2N)cc1,39%
14,O=C(O)CCC(C(=O)O)n1c(O)c(C2=c3ccccc3=NC2=O)sc1=S (configuration not stated),-21%
15,COc1ccc(C(=O)N2C[C@H]3[C@@H](c4ccccc42)[C@H](CO)N3Cc2ccccc2)cc1,16.5% [at 21 µM]
16,C[C@H]1CN([C@@H](C)CO)C(=O)c2cccc(NC(=O)Nc3ccc(C(F)(F)F)cc3)c2O[C@@H]1CN(C)S(=O)(=O)c1ccc(Cl)cc1,-65.9%
17,C[C@H]1CCCCO[C@H](CN(C)C(=O)Nc2cccc3ccccc23)[C@@H](C)CN([C@@H](C)CO)C(=O)c2cc(NC(=O)Nc3ccc4c(c3)OCO4)ccc2O1,11.2% [at 21 µM]
18,COc1ccc(S(=O)(=O)N2CCN(c3ccc4nnc(-c5ccccc5)n4n3)CC2)cc1,30.8%
19,COc1ccc(-c2nc(CC(=O)O)cs2)cc1,7.8%
20,COc1ccc(-c2noc(CCCOc3ccc(Cl)cc3Cl)n2)cc1,4.69%
21,COc1ccc2sc(-c3ccccc3OC)c(-c3ccc(O)cc3)c2c1,-11.5%
22,C[C@@H]1CCCCO[C@@H](CN(C)S(=O)(=O)c2ccc(F)cc2)[C@@H](C)CN([C@H](C)CO)C(=O)c2cc(NC(=O)Nc3cccc4ccccc34)ccc2O1,-3.78% [at 21 µM]
23,C[C@@H]1CCCCO[C@H](CN(C)S(=O)(=O)c2cccs2)[C@H](C)CN([C@H](C)CO)C(=O)c2cc(NC(=O)Nc3ccc(F)cc3)ccc2O1,19.6%
24,C[C@H]1CN([C@@H](C)CO)C(=O)c2cccc(NC(=O)Nc3ccc4c(c3)OCO4)c2O[C@@H]1CN(C)CC1CCCCC1,28.6%
25,C[C@H]1CN([C@@H](C)CO)C(=O)c2cccc(NC(=O)Nc3ccc(F)cc3)c2O[C@@H]1CN(C)CC1CCCCC1,-6.58% [at 21 µM]

# From PubChem BioAssay AID624405 (Broad Institute, 2012)
